Assay [1] concerns the target Tyrosine-protein kinase SYK (Homo sapiens) (UniProt P43405). The note with it: at 10 µM.
Assay [2] has as its target T1, Mitogen-activated protein kinase kinase kinase 7 (Homo sapiens) (UniProt O43318).
T1 sequence (whole entry): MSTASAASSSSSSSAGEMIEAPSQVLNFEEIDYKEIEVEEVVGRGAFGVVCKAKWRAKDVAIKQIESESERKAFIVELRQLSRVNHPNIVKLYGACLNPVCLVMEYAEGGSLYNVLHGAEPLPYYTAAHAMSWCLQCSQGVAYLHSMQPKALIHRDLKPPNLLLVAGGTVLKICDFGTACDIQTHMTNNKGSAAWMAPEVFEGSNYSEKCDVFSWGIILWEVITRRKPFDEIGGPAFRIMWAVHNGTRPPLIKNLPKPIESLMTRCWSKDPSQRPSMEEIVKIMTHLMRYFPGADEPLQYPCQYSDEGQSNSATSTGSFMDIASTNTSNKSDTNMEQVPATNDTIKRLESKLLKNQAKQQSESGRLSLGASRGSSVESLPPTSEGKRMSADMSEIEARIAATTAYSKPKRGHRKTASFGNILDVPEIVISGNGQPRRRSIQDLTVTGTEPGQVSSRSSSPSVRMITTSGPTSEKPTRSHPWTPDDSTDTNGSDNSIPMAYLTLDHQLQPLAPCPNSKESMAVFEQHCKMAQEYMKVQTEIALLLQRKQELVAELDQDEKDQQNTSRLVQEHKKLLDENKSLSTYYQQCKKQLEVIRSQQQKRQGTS
The note with it: at 10 µM.

In assay [3] the target is T2, Serine/threonine-protein kinase TAO1 (Homo sapiens) (UniProt Q7L7X3).
T2 sequence (whole entry): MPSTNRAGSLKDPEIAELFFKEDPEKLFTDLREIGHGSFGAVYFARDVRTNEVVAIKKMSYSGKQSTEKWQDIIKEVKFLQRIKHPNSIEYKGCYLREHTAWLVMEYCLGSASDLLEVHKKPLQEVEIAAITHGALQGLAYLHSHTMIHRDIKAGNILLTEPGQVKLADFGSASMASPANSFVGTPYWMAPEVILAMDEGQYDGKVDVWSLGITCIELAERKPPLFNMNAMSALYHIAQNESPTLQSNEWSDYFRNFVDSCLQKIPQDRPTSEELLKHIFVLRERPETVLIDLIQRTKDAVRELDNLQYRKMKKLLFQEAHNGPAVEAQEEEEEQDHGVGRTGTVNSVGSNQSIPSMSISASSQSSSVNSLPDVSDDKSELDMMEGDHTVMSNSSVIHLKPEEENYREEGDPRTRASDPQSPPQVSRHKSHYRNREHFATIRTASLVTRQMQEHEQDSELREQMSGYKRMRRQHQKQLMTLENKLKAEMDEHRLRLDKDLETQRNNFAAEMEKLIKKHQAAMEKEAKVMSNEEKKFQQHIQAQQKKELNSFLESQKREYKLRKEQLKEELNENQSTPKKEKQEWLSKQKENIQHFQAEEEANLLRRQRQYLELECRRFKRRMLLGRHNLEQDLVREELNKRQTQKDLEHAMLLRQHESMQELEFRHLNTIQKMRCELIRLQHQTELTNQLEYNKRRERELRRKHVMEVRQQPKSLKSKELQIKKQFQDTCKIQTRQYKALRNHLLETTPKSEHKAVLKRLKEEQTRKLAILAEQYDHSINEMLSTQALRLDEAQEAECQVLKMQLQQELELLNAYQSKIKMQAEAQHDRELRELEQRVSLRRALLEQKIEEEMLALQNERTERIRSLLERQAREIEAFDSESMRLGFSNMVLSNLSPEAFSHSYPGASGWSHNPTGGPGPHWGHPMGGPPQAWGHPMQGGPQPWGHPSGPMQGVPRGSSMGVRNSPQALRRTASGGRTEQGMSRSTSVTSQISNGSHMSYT
The note with it: at 1 µM.

Assay [4] deals with T2, Serine/threonine-protein kinase TAO1 (Homo sapiens). The note with it: at 10 µM.
For assay [5], the target named is T3, Serine/threonine-protein kinase TAO2 (Homo sapiens) (UniProt Q9UL54).
T3 sequence (whole entry): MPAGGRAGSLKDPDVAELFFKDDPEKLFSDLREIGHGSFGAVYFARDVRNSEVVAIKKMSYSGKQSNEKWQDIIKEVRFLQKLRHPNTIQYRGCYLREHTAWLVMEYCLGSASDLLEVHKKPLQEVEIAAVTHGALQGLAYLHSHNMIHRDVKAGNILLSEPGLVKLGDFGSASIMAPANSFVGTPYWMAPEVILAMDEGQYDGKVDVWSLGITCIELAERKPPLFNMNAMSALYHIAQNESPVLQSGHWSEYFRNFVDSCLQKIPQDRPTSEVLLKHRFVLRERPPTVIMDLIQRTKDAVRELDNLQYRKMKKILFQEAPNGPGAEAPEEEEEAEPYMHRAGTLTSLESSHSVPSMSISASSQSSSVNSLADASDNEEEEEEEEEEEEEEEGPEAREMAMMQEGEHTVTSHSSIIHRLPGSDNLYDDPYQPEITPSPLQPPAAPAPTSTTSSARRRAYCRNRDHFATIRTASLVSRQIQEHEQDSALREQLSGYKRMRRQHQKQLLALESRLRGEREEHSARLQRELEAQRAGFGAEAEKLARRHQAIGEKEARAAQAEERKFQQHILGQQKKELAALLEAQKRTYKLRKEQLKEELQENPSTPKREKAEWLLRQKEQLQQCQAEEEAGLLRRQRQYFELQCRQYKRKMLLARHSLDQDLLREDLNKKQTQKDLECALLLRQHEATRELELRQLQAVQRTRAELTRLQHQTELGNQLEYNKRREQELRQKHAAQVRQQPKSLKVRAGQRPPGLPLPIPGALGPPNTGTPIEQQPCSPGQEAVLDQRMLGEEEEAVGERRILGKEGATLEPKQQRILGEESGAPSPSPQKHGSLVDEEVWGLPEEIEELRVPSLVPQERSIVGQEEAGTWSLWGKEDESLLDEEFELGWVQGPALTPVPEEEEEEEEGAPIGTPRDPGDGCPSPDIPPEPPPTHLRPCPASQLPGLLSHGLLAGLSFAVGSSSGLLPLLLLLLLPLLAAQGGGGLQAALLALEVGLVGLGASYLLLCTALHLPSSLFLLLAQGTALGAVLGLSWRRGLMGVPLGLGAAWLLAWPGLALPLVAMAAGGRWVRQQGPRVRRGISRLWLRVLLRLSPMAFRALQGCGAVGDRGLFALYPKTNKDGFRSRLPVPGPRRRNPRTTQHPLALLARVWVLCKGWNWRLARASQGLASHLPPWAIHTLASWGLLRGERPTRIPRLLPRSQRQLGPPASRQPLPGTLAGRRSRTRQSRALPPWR
The settings on record: at 1 µM.

In assay [6] the target is T3, Serine/threonine-protein kinase TAO2 (Homo sapiens). The note with it: at 10 µM.
For assay [7], the target named is T4, Serine/threonine-protein kinase TAO3 (Homo sapiens) (UniProt Q9H2K8).
T4 sequence (whole entry): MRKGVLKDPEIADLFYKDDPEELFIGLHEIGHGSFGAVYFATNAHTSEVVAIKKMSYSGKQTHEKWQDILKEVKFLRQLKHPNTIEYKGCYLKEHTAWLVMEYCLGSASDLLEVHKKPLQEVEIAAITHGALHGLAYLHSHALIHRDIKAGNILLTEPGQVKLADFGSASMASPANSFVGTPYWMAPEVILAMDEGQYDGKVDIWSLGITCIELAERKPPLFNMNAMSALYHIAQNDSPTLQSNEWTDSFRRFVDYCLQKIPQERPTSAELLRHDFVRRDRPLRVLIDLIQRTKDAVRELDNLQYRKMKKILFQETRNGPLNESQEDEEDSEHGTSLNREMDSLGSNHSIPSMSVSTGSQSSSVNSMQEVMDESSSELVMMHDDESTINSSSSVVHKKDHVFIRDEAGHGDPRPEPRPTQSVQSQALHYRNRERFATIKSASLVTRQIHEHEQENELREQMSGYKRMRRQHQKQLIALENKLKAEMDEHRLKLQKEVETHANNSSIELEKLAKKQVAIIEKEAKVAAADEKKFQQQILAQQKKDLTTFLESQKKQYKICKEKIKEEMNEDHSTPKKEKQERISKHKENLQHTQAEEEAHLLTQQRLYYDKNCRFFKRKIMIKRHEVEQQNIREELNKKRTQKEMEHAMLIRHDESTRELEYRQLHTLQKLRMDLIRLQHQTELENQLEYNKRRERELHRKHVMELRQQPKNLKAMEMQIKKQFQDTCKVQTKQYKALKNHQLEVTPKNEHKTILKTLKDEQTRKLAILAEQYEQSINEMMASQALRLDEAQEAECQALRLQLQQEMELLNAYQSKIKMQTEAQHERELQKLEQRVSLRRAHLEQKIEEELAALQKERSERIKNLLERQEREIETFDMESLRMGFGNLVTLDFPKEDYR
The settings on record: at 1 µM.

The target of assay [8] is T4, Serine/threonine-protein kinase TAO3 (Homo sapiens). The settings on record: at 10 µM.
In assay [9] the target is T5, Serine/threonine-protein kinase TBK1 (Homo sapiens) (UniProt Q9UHD2).
T5 sequence (whole entry): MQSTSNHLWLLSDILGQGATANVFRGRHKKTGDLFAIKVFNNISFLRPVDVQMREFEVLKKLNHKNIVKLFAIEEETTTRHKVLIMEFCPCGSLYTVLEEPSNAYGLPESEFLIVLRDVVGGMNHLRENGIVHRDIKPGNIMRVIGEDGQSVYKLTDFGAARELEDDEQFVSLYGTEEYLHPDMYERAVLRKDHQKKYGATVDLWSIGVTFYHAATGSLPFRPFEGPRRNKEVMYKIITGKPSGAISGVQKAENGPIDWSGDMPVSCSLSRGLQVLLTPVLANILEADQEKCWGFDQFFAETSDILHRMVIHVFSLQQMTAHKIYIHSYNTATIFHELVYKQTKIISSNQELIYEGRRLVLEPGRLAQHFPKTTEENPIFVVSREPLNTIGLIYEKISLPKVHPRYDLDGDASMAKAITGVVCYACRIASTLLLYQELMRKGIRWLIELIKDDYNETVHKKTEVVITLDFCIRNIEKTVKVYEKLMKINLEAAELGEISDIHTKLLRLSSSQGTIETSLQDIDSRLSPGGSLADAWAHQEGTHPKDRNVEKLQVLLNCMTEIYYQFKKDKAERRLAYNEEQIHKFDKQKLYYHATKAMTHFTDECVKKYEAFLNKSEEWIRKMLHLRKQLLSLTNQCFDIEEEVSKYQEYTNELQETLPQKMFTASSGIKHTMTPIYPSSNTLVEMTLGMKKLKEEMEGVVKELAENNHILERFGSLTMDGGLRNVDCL
The settings on record: at 1 µM.

For `Ic1cccc(CSc2nnc(-c3ccncc3)o2)c1`, the residual activity in assay [1] was found to be 96%; in assay [2], 82%; in assay [3], 63%; in assay [4], 47%; in [5] it was 88%; in assay [6], 85%. The results for the residual activity in assay [7], in [8] and in [9] were 93%, 89% and 15%, respectively.

Source of the values: ChEMBL document CHEMBL2218924, “A broad activity screen in support of a chemogenomic map for kinase signalling research and drug discovery” (Biochem J, 2013).
